# MITF inh: human MITF inhibition, primary screen | O75030 | AlphaScreen MITF homodimerization, bead proximity signal | inhibition, % at 2.6 µM | 650,000 tested, 0.91% active | AID 1259374; in the data active means inhibition above about 50%;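 further: 0% = vehicle wells with protein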
# GPR151 ag: activates the human receptor GPR151; Q8TDV0; activation, % at 11.2 µM; PathHunter beta-arrestin GPR151 cells, luminescence; AID 1508602; 650,000 tested, 1% active; in the data active means activation above about 4.9%;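 further: 0% = median of compound wells and 100% = cells with positive control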
# FBW7 act: human FBW7 E3 ligase activation, primary screen. Q969H0. AlphaScreen FBW7–phospho-cyclin E peptide binding, activator screen. normalized activity (activation), % at 26.1 µM. 650,000 tested, 0.13% active. AID 1259310; in the data active means normalized activity above about 1.9%;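 further: purified mutant Fbw7 with reduced substrate affinity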
# Target sequence (Q969H0 whole entry, looked up): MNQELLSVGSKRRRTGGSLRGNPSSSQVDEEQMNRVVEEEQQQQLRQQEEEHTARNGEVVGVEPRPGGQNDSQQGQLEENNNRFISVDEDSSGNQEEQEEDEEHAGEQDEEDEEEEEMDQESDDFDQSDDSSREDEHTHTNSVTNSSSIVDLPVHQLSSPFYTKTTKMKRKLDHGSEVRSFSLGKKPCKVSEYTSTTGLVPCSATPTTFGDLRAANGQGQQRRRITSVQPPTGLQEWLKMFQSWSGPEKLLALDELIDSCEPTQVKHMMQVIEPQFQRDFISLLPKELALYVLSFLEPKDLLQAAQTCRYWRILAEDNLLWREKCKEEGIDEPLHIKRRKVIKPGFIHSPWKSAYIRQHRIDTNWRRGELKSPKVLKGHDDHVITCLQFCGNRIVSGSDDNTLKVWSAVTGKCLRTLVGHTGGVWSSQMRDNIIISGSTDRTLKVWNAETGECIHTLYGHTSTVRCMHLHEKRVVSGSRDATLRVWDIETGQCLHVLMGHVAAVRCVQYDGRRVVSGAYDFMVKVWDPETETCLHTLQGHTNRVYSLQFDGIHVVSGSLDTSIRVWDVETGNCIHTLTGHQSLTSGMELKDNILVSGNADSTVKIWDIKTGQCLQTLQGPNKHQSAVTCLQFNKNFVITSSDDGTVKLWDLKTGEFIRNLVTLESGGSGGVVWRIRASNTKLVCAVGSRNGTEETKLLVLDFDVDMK
# TEAD-YAP inh: TEAD-YAP interaction inhibition; inhibition, % at 9.12 µM; 640,000 tested, 1.4% active; HEK-TIYL cells, TEAD-Gal4/YAP UAS-luciferase luminescence; in the data active means inhibition above about 32%;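 further: 0% = median of test compound wells and 100% = reference inhibitor wells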
# MITF confirm: human MITF inhibition, confirmation. inhibition, % at 2.6 µM. AlphaScreen MITF homodimerization, biotin/His-MITF beads. AID 1259372. shares compounds with MITF inh. 4,700 tested, 16% active;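 active means inhibition above a cutoff derived from the DMSO control wells, cut at about 28% in these data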;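 further: 0% = MITF dimer wells with DMSO only; inhibitors lower the bead chemiluminescence by keeping MITF from dimerizing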
# AlphaScreen DR: optically interferes with AlphaScreen signal in dose response; shares compounds with MITF inh; AlphaScreen optical interference counterscreen, cell-free; IC50, µM; 480 tested, 6% active; AID 1259373; call rule not given here
# AS interf ctr: counter-screen: compounds optically interfering with AlphaScreen; shares compounds with MITF inh; LysRS AlphaScreen counterscreen, signal interference, triplicate; inhibition, % at 2.6 µM; 4,700 tested, 7.6% active;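 active means inhibition above a cutoff derived from the DMSO control wells, cut at about 30% in these data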
# Numbers without * were called inactive; nt = no result shown. Rows were chosen to be rich in hits. Some 3.5% of all compounds tested hit in one or more screens of this group.
SMILES,MITF inh,GPR151 ag,FBW7 act,TEAD-YAP inh,MITF confirm,AS interf ctr,others
COc1cccc(CN2CCN(Cc3cccc(C)c3)CC2)c1,74.4*,0.2,-0.2,-4.9,3.4,1.2,
Fc1ccc(CN2CCN(Cc3ccc(F)cc3)CC2)cc1,74.5*,-0.5,0.1,4.5,8.9,-7.3,
COc1ccc(CN2CCN(Cc3ccccc3)CC2)c(O)c1,11.0,0.8,-0.1,-3.1,nt,nt,
Cc1nc2ccccc2c(=O)n1-c1ccc(N)cc1,-3.0,0.8,0.1,5.8,nt,nt,
Cc1ccc(OCC(=O)N2CCN(Cc3ccc(Br)cc3)CC2)cc1,70.3*,1.3,-0.1,4.5,15.5,19.2,
CCOc1cc(CN2CCN(CCO)CC2)ccc1OC,8.3,-0.6,0.9,5.3,nt,nt,
CNC(=O)ONC(=Nc1ccccc1C)c1nonc1N,14.2,0.7,0.0,9.3,nt,nt,
Fc1ccc(CN2CCN(Cc3ccccc3)CC2)cc1,58.8*,-0.9,0.0,-0.5,10.9,28.4,
COCC1CCCN(CC(=O)Nc2cccnc2)C1 (stereo unspecified),75.1*,-0.9,-0.5,-4.7,11.0,13.6,
Cc1ccc(-n2c(/C=C/c3ccccc3F)nc3ccccc3c2=O)cc1C,4.5,-0.5,0.0,-5.1,nt,nt,
CC(C#N)CN1CC2(C)CC1CC(C)(C)C2 (stereo unspecified),38.5,-0.3,0.1,-1.1,nt,nt,
CCC(CC)N1CCN(Cc2cccc(OC)c2)CC1,73.1*,1.9,-0.1,-2.4,6.2,12.4,
Cc1ccc(N2C(=O)CC(=O)NC2=O)cc1,82.5*,-0.9,-0.1,-1.2,-2.5,3.9,
COc1ccc(OC)c(CN2CCN(C(=O)COc3ccc(Br)cc3)CC2)c1,79.9*,2.5,0.0,-0.7,-13.1,-1.6,
OCC1OC(Oc2ccc(Br)cc2)C(O)C(O)C1O (stereo unspecified),-1.4,-0.2,-0.1,-4.8,nt,nt,
COc1cccc(CN2CCN(Cc3ccc(Cl)cc3)CC2)c1,79.2*,3.5,0.0,-19.2,17.3,17.1,
CCC(C)N1CCN(Cc2ccc3c(c2)OCO3)CC1 (stereo unspecified),71.3*,-1.2,0.9,-1.4,0.3,0.2,
CN1CCN(Cc2c(O)ccc3ccccc23)CC1,-12.2,0.5,-0.2,-2.9,nt,nt,
CN(N=O)c1cc(O)ccc1O,77.7*,1.5,-0.3,7.0,62.2*,-19.4,AlphaScreen DR=>6.48
COc1cc(OC)c(CN2CCN(C)CC2)cc1Br,62.4*,0.6,0.0,-0.2,-2.9,11.5,
O=C1CN=C(c2ccccc2)c2oc3ccc(Br)cc3c2N1,-1.4,1.6,-0.1,0.5,nt,nt,
CN1CCN(c2ccc(C(F)(F)F)cc2[N+](=O)[O-])CC1,1.0,0.0,-0.1,-3.1,nt,nt,
CCn1c2ccccc2c2cc(CN3CCN(C)CC3)ccc21,63.3*,0.3,0.2,4.0,13.5,13.1,
O=C(CN1CCN(C(=O)COc2ccccc2F)CC1)c1cccs1,50.6*,2.1,-0.2,12.2,7.1,19.9,
COc1ccc(CN2CCN(Cc3ccc(Br)cc3)CC2)cc1,85.0*,-0.5,-0.2,9.3,-1.8,13.9,
SMILES,MITF inh,GPR151 ag,FBW7 act,TEAD-YAP inh,MITF confirm,AS interf ctr,others
CCOc1cc(CN2CCN(C(C)CC)CC2)ccc1OC (stereo unspecified),74.0*,1.3,0.1,-5.6,-3.0,-8.6,
CC1NCCc2c1[nH]c1ccccc21 (stereo unspecified),-4.1,0.2,-0.2,5.1,nt,nt,
Cn1c(C(=O)N2CCC3(CC2)OCCO3)cc2c(=O)n3ccccc3nc21,-1.3,-0.5,0.1,-2.9,nt,nt,
CC(C(=O)N1CCC2(CC1)OCCO2)N1Cc2ccccc2C1=O (stereo unspecified),6.7,-0.5,-0.1,-1.8,nt,nt,
CN1CCN(Cc2cccc([N+](=O)[O-])c2)CC1,1.5,-0.1,0.0,3.5,nt,nt,
COc1cccc(CN2CCN(c3ccc([N+](=O)[O-])cc3)CC2)c1,40.4,3.6,0.0,4.5,nt,nt,
COc1ccc(CCNCc2ccc(OC)c(OC)c2)cc1,51.2*,-1.2,0.0,5.7,-0.8,-6.3,
CCn1c(O)c(C(c2ccccn2)c2c(O)n(CC)c(=S)[nH]c2=O)c(=O)[nH]c1=S,53.6*,1.2,-0.3,5.2,19.8,56.2*,
COc1ccc(CCNCc2ccc(OC)cc2)cc1,21.1,-0.6,0.1,8.1,nt,nt,
C[C@H]1OC[C@@H](C[N+](C)(C)C)O1,2.7,-0.7,-0.1,1.8,nt,nt,
Clc1ccc(CN2CCN(Cc3cccc(Cl)c3)CC2)cc1,71.1*,-0.1,-0.2,-2.1,17.0,16.9,
CC(C)CCCN1C(=O)NC(=O)/C(=C\c2ccccc2Cl)C1=O,-4.5,-1.7,-0.1,1.4,nt,nt,
CCOc1ccc(CN(CCc2ccc3c(c2)OCO3)Cc2cccc(Cl)c2)cc1,19.4,1.2,0.0,-0.5,nt,nt,
COc1cc(CN2CCN(Cc3ccccc3)CC2)ccc1O,41.0,-2.2,-0.1,0.3,nt,nt,
CN1CCc2nc3ccccc3c(C(=O)O)c2C1,-0.4,-0.7,-0.1,3.8,nt,nt,
CCN1CCN(Cc2ccccc2Cl)CC1,-10.8,-0.4,-0.1,10.0,nt,nt,
Cc1cccc(-n2nnnc2C2(N(C)C)CCCCC2)c1,-7.6,-1.0,-0.2,-0.9,nt,nt,
CCN(CC)c1ncnc2c1ncn2[C@@H]1O[C@H](COP(=O)(O)OP(=O)(O)C(Br)(Br)P(=O)(O)O)C(O)[C@@H]1O (stereo partly specified),73.0*,2.7,0.4,nt,88.2*,-23.2,AlphaScreen DR=>6.48
CC1(c2ccc3ccccc3c2)NC(=O)N(CC(=O)Nc2ccc(C#N)c(Cl)c2)C1=O (stereo unspecified),9.2,-0.5,-0.1,0.6,nt,nt,
CCOc1ccc(CN(CCc2ccc3c(c2)OCO3)Cc2ccc([N+](=O)[O-])cc2)cc1,54.1*,-2.9,0.1,3.0,0.6,15.3,
Cc1cc(NC(=O)CN2CC(c3ccccc3)CC2=O)ccc1Br (stereo unspecified),-11.1,-0.5,0.0,-14.5,nt,nt,
COc1ccc(CN2CCN(Cc3ccc(C)cc3)CC2)cc1Br,53.4*,1.4,-0.2,-2.6,14.8,20.5,
O=[N+]([O-])c1ccc(Br)c2c1no[n+]2[O-],73.5*,-1.4,-1.0,-4.4,73.3*,6.8,AlphaScreen DR=>7.51
COc1ccc2ccccc2c1CN1CCN(C(=O)Cc2ccccc2)CC1,54.7*,-1.3,0.2,2.8,-11.9,-5.3,
CC(C)N1CCN(C2CC3CCC2C3)CC1 (stereo unspecified),60.5*,-0.6,-0.1,3.7,-11.9,2.3,
CC(Cc1cccnc1)NC1CCN(c2ccc(NC(=O)C3CCCC3)cc2)CC1 (stereo unspecified),11.2,-1.0,0.5,1.4,nt,nt,
OCCN1CCN(Cc2ccc(Cl)c(Cl)c2)CC1,82.8*,2.3,0.0,5.3,5.8,0.7,
Brc1ccccc1CN1CCN(Cc2ccc3c(c2)OCO3)CC1,60.2*,-0.6,-0.2,4.0,4.1,9.9,
O=C(O)c1ccccc1C1=c2cc3c4c(c2Oc2c1cc1c5c2CCCN5CCC1)CCC[N+]=4CCC3,14.4,-1.0,-0.9,8.0,nt,nt,
Cc1ccc(CNC(=O)CN2CC(c3ccccc3)CC2=O)cc1 (stereo unspecified),22.9,0.4,0.3,8.9,nt,nt,
